# In the library only some 3.1% were active in any assay of this set; here they are far more common.
# TWEAK-Fn14 inh = inhibitors of TWEAK-Fn14 signaling, primary screen, luciferase reporter cells, uHTS; TWEAK-stimulated Fn14 reporter cells, luciferase luminescence, 8 h; 360,000 tested, 2% active; inhibition, % at 10 µM; AID 1159606, 2016; in the data active means inhibition above about 50%
# LGR2 inh = inhibitors of bursicon-induced LGR2 CRE-luciferase signal, primary screen, cell-based, HEK293, CRE-luciferase reporter, bursicon stimulation. Drosophila bursicon receptor LGR2 (rickets). bursicon-stimulated, 4 h. inhibition, % at 9.99 µM. 380,000 tested, 0.35% active. AID 720647, 2013;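 active means drop in luminescence signal, shown as inhibition above about 50% in the replicate tests, limit read from the data, passing the limit was not always enough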;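 further: agonist challenge used bursicon conditioned medium at about half maximal strength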
# TROY signal inh = inhibitors of TROY-driven NF-kB signaling, primary screen, Q293 LMP1-TROYcd cells, NF-kB luciferase, uHTS | Q293 LMP1-TROYcd NF-kB luciferase reporter, 4 h | inhibition, % at 10 µM | 360,000 tested, 0.98% active;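 active means compounds whose plate-normalised and pattern-corrected inhibition of the luciferase reporter signal at the single screening dose is 50% or more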
# PAX8 reporter = inhibitors of PAX8-driven TPO luciferase reporter, primary screen, RMG-I cells, single concentration; SteadyGlo, 24 h; inhibition, % at 12.6 µM; 360,000 tested, 1.2% active; AID 652154, 2013;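 active means mean replicate inhibition at least 60% with every replicate also reaching 60%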;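 further: luciferase light reporting Pax8 driven TPO promoter activity; plate controls were median of neutral control wells for no effect and mitoxantrone controls for full effect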
# EWS-Fli inh = EWS/Fli-driven NR0B1 reporter inhibitors, primary screen, A673 cells, NR0B1 luciferase, luminescence, MLPCN library; viability-normalised; AID 651661, 2012; inhibition, % at 12.6 µM; 350,000 tested, 0.67% active;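 active means mean inhibition of at least 50% after viability correction, with every replicate also passing that limit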;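 further: firefly luciferase signal divided by Alamar Blue viability fluorescence both relative to DMSO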
# LMP1 NFkB inh = EBV LMP1-driven NF-kappaB luciferase reporter inhibitors, primary screen, cell-based, luminescence, single point. LMP1-induced NF-kappaB luciferase reporter cells. inhibition, % at 12.5 µM. 350,000 tested, 0.69% active. AID 504558, 2011; in the data active means inhibition above about 41%;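 further: 0% = neutral control wells and 100% = reference inhibitor control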
# An asterisk follows results filed as active; ? = inconclusive; . = no result given.
SMILES,TWEAK-Fn14 inh,LGR2 inh,TROY signal inh,PAX8 reporter,EWS-Fli inh,LMP1 NFkB inh
Oc1[nH]c2ccccc2c1N=Nc1c(F)c(F)c(Cl)c(F)c1F,1.3,4.2,-36.6,-7.3,-14.9,69.1*
Cc1cc(C(=O)Nc2ccc(Cl)cc2)c(C)n1-c1ccccc1,102.7*,82.0*,89.2*,26.1,57.9*,.
Cc1cc(NC(=O)c2ccc(C)s2)n(-c2nc3ccccc3[nH]2)n1,2.0,-32.3,-23.7,-39.2,.,66.6*
CN(C)CC#Cc1ccc([C@H]2[C@H](CO)N3C(=O)CN(C(=O)c4ccccc4)C[C@@H]23)cc1,.,-10.4,.,.,.,.
CCOc1ccc(N(CC(=O)Nc2c(C)cccc2C)S(=O)(=O)c2c(C)[nH]c(=O)[nH]c2=O)cc1,80.0*,4.4,11.7,7.4,-8.9,0.6
O=C(N/N=C/c1ccccn1)c1sc2ccccc2c1Cl,85.6*,-82.4,35.5,9.0,-3.7,1.3
C[C@H](CO)N1C[C@H](C)[C@@H](CN(C)C(=O)Nc2cccc3ccccc23)Oc2ccc(NC(=O)Cn3cnnn3)cc2CC1=O,.,12.3,.,11.2,.,.
COc1ccc(C(CC(=O)N2CCOCC2)C(C)C)cc1 (stereo not drawn),80.4*,47.1,-0.3,.,.,-10.0
CN(Cc1ccccc1)c1nc(N)c([N+](=O)[O-])c(NCc2ccccc2)n1,-22.9,10.3,26.0,.,.,71.8*
COc1ccc(S(=O)(=O)Nc2cccc3c2O[C@H](CN(C)CC2CC2)[C@@H](C)CN([C@@H](C)CO)C3=O)cc1,.,0.7,.,.,1.7,.
CCCCCCN(C(=O)CCCCCN1C(=O)NC(c2ccc(-c3ccccc3)cc2)C(C(=O)OCc2ccccc2)=C1C)C(C)C(=O)NCCCC (stereo not drawn),.,11.1,.,74.9*,23.2,.
O=c1[nH]c(CSc2ccccn2)nc2c1oc1ccccc12,64.6*,80.0*,46.2,-7.4,28.0,34.0
N#C/C(=N/Nc1ccc(S(=O)(=O)N2CCOCC2)cc1)C(N)=O,-1.9,4.8,-2.1,-8.8,1.3,-6.4
COc1ccc(NC(=O)N(C)C[C@H]2OCCCC[C@@H](C)Oc3ccc(NS(=O)(=O)c4ccc(Cl)cc4)cc3C(=O)N([C@@H](C)CO)C[C@H]2C)cc1,.,4.4,.,-0.2,6.4,.
COC(=O)c1ccccc1NC(=O)c1nc(S(=O)(=O)Cc2ccccc2)ncc1Cl,76.2*,13.7,57.7*,-10.5,62.9*,10.0
CC1CCC2(CC1)NC(=O)N(CC(=O)Nc1ccc3c(c1)OCCO3)C2=O (stereo not drawn),-6.8,-4.8,-51.9,-81.1,-57.0,-9.5
Nc1nc(NCCc2ccccc2)nc(NCc2ccccc2)c1[N+](=O)[O-],35.3,-25.2,21.9,9.9,-11.3,-27.5
C[C@@H]1CN([C@@H](C)CO)C(=O)c2cc(/C=C/c3ccccc3)cnc2O[C@H]1CN(C)C(=O)Nc1ccccc1F,.,-2.0,.,6.5,-0.1,.
CN(C)CC(=O)Nc1ccc2c(c1)[C@H]1C[C@@H](CC(=O)NCc3ccc4c(c3)OCO4)O[C@H](CO)[C@H]1O2,.,-7.1,.,6.2,-3.6,.
CN(C)S(=O)(=O)c1cccn1-c1ncc(C(F)(F)F)cc1Cl,3.3,.,-22.7,1.2,.,56.4*
O=C(CC(Nc1cccc(Cl)c1Cl)C(=O)O)c1ccccc1 (stereo not drawn),-8.7,-26.9,21.5,-15.5,-7.4,-6.2
CCCN1C/C(=C/c2cccc([N+](=O)[O-])c2)C(=O)/C(=C/c2cccc([N+](=O)[O-])c2)C1,7.4,44.8,1.9,.,.,88.0*
CC=Cc1ccc2n(c1=O)C[C@H]1[C@H](CO)[C@@H](C(=O)N[C@H](C)c3ccccc3)[C@@H]2N1Cc1cccnc1 (mixture of isomers),.,-15.7,.,-9.9,-1.6,.
COc1ccc(-c2csc(NC(=O)c3ccccc3NS(=O)(=O)c3ccc(F)c(F)c3)n2)cc1,74.5*,45.9,68.7*,97.0*,21.1,?
O=C(Nc1nnc(SCc2ccc(F)cc2)s1)c1ccccn1,-15.6,-15.1,32.8,17.1,-10.3,45.0*
SMILES,TWEAK-Fn14 inh,LGR2 inh,TROY signal inh,PAX8 reporter,EWS-Fli inh,LMP1 NFkB inh
C[C@@H]1CCCCO[C@@H](CN(C)C(=O)Nc2cccc3ccccc23)[C@H](C)CN([C@H](C)CO)C(=O)c2cc(NC(=O)CCC(F)(F)F)ccc2O1,.,21.6,.,67.0*,27.3,.
CC(=O)N(C)C[C@@H]1Oc2cc(C#Cc3ccccn3)ccc2S(=O)(=O)N([C@H](C)CO)C[C@H]1C,.,2.1,.,.,-20.1,.
C[C@H]1CCCCO[C@H](CN(C)C)[C@@H](C)CN([C@@H](C)CO)C(=O)c2cc(NS(=O)(=O)c3ccc(F)cc3)ccc2O1,.,-5.1,.,-6.9,3.5,.
C[C@H](CO)N1C[C@H](C)[C@H](CN(C)Cc2ccc(Cl)c(Cl)c2)OCCCC[C@H](C)Oc2ccc(NC(=O)Nc3ccc(F)cc3)cc2C1=O,.,27.2,.,64.4*,1.5,.
O=C(NC1CCCC1)N1CC(=O)N2[C@H](CO)[C@H](c3ccc(-c4cccc(F)c4)cc3)[C@@H]2C1,.,11.3,.,6.6,5.9,.
C[C@H](CO)N1C[C@H](C)[C@H](CN(C)Cc2ccc3c(c2)OCO3)Oc2ccc(NC(=O)NC3CCCCC3)cc2CC1=O,.,2.6,.,-8.4,.,.
CCNC(=O)C[C@H]1CC[C@@H]2[C@H](COc3ccc(NC(=O)Cc4ccccc4)cc3C(=O)N2C)O1,.,15.7,.,-11.1,3.6,.
O=C(CC(Nc1ccccc1Cl)C(=O)O)c1ccccc1 (stereo not drawn),60.5*,21.9,64.9*,-68.8,-75.4,-15.5
C[C@H](CO)N1C[C@H](C)[C@H](CN(C)C(=O)c2ccc(F)cc2)Oc2ncc(-c3ccncc3)cc2C1=O,.,-5.5,.,.,-11.7,.
COc1ccc(NS(=O)(=O)c2cccc(NC(=O)c3ccc(Cl)nc3)c2)cc1,70.4*,19.7,26.6,49.5,11.4,10.0
CCC(=O)Nc1ccc2c(c1)C(=O)N(C)[C@@H]1CC[C@@H](CC(=O)NCCOC)O[C@H]1CO2,.,-16.8,.,-8.9,-1.3,.
Cc1ccc(C(=O)CSc2nccn2-c2ccccc2)cc1,4.1,.,50.7*,.,.,-7.3
COc1cc(-c2cc(C(=O)Nc3ccc(O)cc3)c3ccccc3n2)cc(OC)c1OC,-17.5,9.3,0.3,9.0,16.8,0.1
N#Cc1c(NC(=O)CSc2ncn[nH]2)sc2c1CCCC2,80.5*,.,38.8,.,.,26.7
COCC(=O)N1[C@@H]2c3ccc(-c4ccccc4)c(=O)n3C[C@H]1[C@H](CO)[C@H]2C(=O)NCc1ccccn1,.,2.1,.,.,-5.2,.
c1ccc(/N=C2\N=C(Nc3ccccn3)c3ccccc32)nc1,18.9,1.4,-10.3,79.0*,24.5,30.7
C[C@H]1CN([C@@H](C)CO)C(=O)c2cc(NS(=O)(=O)c3ccc(F)cc3)ccc2O[C@@H]1CN(C)Cc1ccc(C(F)(F)F)cc1,.,0.6,.,-11.4,-1.0,.
O=C(NCCCc1ccccc1)C1CC(=O)N(c2ccc3c(c2)OCCO3)C1 (stereo not drawn),71.0*,.,26.2,.,.,8.4
Cc1c(C(=O)O/N=C(\N)c2ccccn2)cccc1[N+](=O)[O-],67.0*,.,-15.5,-17.3,-33.9,2.9
Clc1ccc(-c2nc3n(n2)Cc2ccccc2-3)cc1,51.7*,.,-34.4,-179.5,.,-33.4
Cc1ccc(NC(=O)c2csc(-c3ccccc3)c2C)cc1,81.0*,.,74.5*,13.9,.,45.4*
O=C(C[C@@H]1CC[C@@H]2[C@H](COC[C@@H](O)CN2Cc2nccs2)O1)NCc1ccccc1Cl,.,1.2,.,-14.8,-11.1,.
CC(=O)Nc1ccc(C(=O)OCC(=O)N(c2ccccc2)C2CCS(=O)(=O)C2)cc1 (stereo not drawn),-0.1,9.2,2.0,1.4,4.7,3.7

# Screens (PubChem)
